According to ChEMBL document CHEMBL3988442, “University of Dundee, Small-Polar-MMV Screening Library” (2021):
Hit rate of the full screen: of about 48,000 compounds, about 13,000 (27%) showed an effect of 50% or more. This is one part of the list.

tested on: Wolbachia pipientis; assay: Anti-Wolbachia Cell-Based Screen; assay type: functional; set-up: scale not given: in the data most compounds retested in dose-response had high values; conditions: 5 µM

| SMILES | Percent Effect |
| --- | --- |
| Cc1nnc(C(C)NCC2(c3ccc(Cl)cc3)CCCC2)o1 (stereo not given) | 5.084% |
| O=C(N[C@@H]1CN(Cc2cccs2)[C@@H]2CCCO[C@@H]21)c1cscn1.O=C(O)C(F)(F)F | 6.119% |
| Cc1csc2cc(C(=O)NC3CC3)cnc12 | 125.4% |
| CN(C)C(=O)N1CCOCC2(CCN(c3ncccn3)C2)C1.O=C(O)C(F)(F)F (stereo not given) | -1.009% |
| O=C(C1CCCC1)N1CC2(CCCN(C3COC3)C2)Cc2ccccc21 (stereo not given) | 99.05% |
| O=C(O)c1cc(S(=O)(=O)Nc2cc(F)ccc2F)cc2c1OCCO2 | 0.9161% |
| CS(=O)(=O)NCCCNC(=O)c1cccnc1O | -1.609% |
| O=C(c1coc(CN2CCN(c3ccccc3F)CC2)n1)N1CC=CC1 | -19.74% |
| Cn1cccc1C(=O)N1C[C@H]2CN(CCN3CCCC3)C(=O)[C@H]2C1 | -3.388% |
| CC(=O)N1CCC(n2nccc2-c2cnc(N(C)CCO)nc2)CC1 | 107.1% |
| Cc1ccc(C(C(=O)NCCc2nc(C)cc(C)n2)N(C)C)cc1 (stereo not given) | 11.55% |
| Cn1c2c(c(=O)n1C)CN(C(=O)c1ccco1)CCC2 | 0.5105% |
| C[C@@H]1CN(CC(C)(C)N2CCCCC2)CC[C@@]1(O)C1CC1 | 22.77% |
| CCOCC(=O)NCCc1ccc(I)s1 | -15.02% |
| COc1ccccc1N1CCC(CNCc2cccc(O)c2)C1 (stereo not given) | -3.366% |
| Cc1cc(C)n(C2CCCN(C(=O)CCCNc3ncccn3)C2)n1 (stereo not given) | 16.33% |
| c1cncc(CN2CCC(NCCc3ccc4c(c3)OCO4)CC2)c1 | 3.399% |
| CCCS(=O)(=O)N1CCC2(CCC(=O)N(CCc3ccncc3)C2)CC1 | 3.257% |
| CN(Cc1ccccn1)C(=O)CNC(=O)N1CCc2ccccc2C1 | 97.17% |
| O=C(NC1CCCN(c2ccccc2Cl)C1)c1nc(=O)[nH][nH]1 (stereo not given) | 109.8% |
| CC(Cn1cccn1)NC(=O)NCc1ccc(S(C)(=O)=O)cc1 (stereo not given) | 102.2% |
| CO[C@H]1CC[C@H]2[C@H]1OCCN2C(=O)CCOc1ccccc1 | 104.1% |
| CC(C)OCCC1CCCCN1S(=O)(=O)c1cnn(C)c1 (stereo not given) | -6.246% |
| CN(C)C(=O)N1CC[C@@H](c2ccc3ccccc3c2)[C@H](O)C1 | 2.148% |

| SMILES | Percent Effect |
| --- | --- |
| COCCN(C)C[C@@H]1CCC[C@@H]2CN(Cc3ccc(OC)nc3)C[C@@H]21.O=C(O)C(F)(F)F.O=C(O)C(F)(F)F | 8.299% |
| CN(C)c1cc(CNC(=O)c2cn(-c3ccc(F)cc3)nn2)ccn1 | -3.053% |
| Cc1ccc2[nH]c(-c3cn(C4CCNCC4)nn3)nc2c1C | 9.5% |
| Cn1cc(C(=O)CC2CCCN2C(=O)c2ccn3ccnc3c2)cn1 (stereo not given) | 8.483% |
| CCCc1ccc(CN2CCN(C(=O)NCC)[C@H]3CS(=O)(=O)C[C@H]32)o1 | -11.9% |
| COCC1CC2(CCN(C(C)=O)CC2)CN1Cc1csc(C)n1.O=C(O)C(F)(F)F (stereo not given) | -9.248% |
| CNC(=O)[C@H]1C[C@@H]2CN(S(=O)(=O)c3ccccc3)C[C@@H]2N1C.O=C(O)C(F)(F)F | -12.02% |
| Oc1nnc(-c2cccs2)c2sc(N3CCCCC3)nc12 | 11% |
| Cn1cc(CN2CC[C@@H]3[C@@H]2CCN3C(=O)c2cccc(F)c2)cn1.O=C(O)C(F)(F)F | -56.05% |
| Cn1ccnc1-c1cn(CCCc2nnc(N)s2)nn1 | 101% |
| CC(C)Cc1noc(CN(C)c2cc(N(C)C)ncn2)n1 | 110.5% |
| CCc1nc(C)cc(NC(C)C(=O)Nc2cc(F)ccc2C)n1 (stereo not given) | 4.426% |
| Cc1noc(CCCC(=O)NC(C)c2cccnc2)n1 (stereo not given) | -10.11% |
| CN(Cc1ccco1)[C@@H]1CN(Cc2nccn2C)[C@@H]2CCCO[C@H]12.O=C(O)C(F)(F)F.O=C(O)C(F)(F)F.O=C(O)C(F)(F)F | -0.8776% |
| CCOC(=O)NC(CNC(=O)c1cn(C)cn1)CC(C)C (stereo not given) | -4.121% |
| O=C(c1cnccn1)N1C[C@@H](c2ccccc2)[C@@]2(CCNC2=O)C1 | -14.79% |
| CCCc1cc(CN(C)C2CSCCSC2)n[nH]1 | -33.01% |
| O=C(O)CC(O)(CC(=O)O)C(=O)O.c1cncc(-c2nccc(CN3CCCC3)n2)c1 | -12.77% |
| CCc1nc(C)ncc1C(=O)N1CCCC(n2nc(C)nc2C)C1 (stereo not given) | -5.056% |
| COc1ccc(SC(C)C(=O)N2CCC(C(=O)N3CCCC3)CC2)cc1 (stereo not given) | -0.009577% |
| COCCC1(CO)CCCN(C(=O)c2cc(C#N)c(=O)[nH]c2C)C1 (stereo not given) | 6.218% |
| CN(Cc1ccc(F)cc1)C(=O)CN1CCOC(Cn2cncn2)C1 (stereo not given) | -5.304% |
| O=C(O)C(F)(F)F.O=C([C@@H]1C[C@@H]2CCN(c3cccc(F)c3)C[C@H]2O1)N1CCCC1 | 103.2% |
| Cc1cnc(CNC(=O)[C@@]23CCO[C@@H]2CCN(C2CCCC2)C3)cn1.O=C(O)C(F)(F)F | 116.3% |

| SMILES | Percent Effect |
| --- | --- |
| CCS(=O)(=O)CC(C)N(C)C(=O)COc1ccccc1C#N (stereo not given) | 95.28% |
| COc1cnc(C2(O)CCN(C(=O)c3ccncc3)CC2)c(OC)n1 | -4.993% |
| O=C(NCc1cc(C2CC2)n(C2CCCC2)n1)C1CC1 | 118.5% |
| CC(=O)NC1CCc2ccc(S(=O)(=O)NCc3ncccc3C)cc21 (stereo not given) | 37.01% |
| Cc1ccc(N2CC[C@H]3C[C@H](C(=O)NCc4ccco4)O[C@@H]3C2)cc1.O=C(O)C(F)(F)F | 96.02% |
| CCS(=O)(=O)N1CCC2(CCCC(=O)N2C)CC1 | 1.174% |
| CC(C)(C)C(=O)N1C[C@H](c2ccsc2)[C@H]2CN(Cc3cccs3)CC[C@H]21.Cl | 6.375% |
| O=C1NC2(Cc3ccccc31)CN(CC1CCNC1)C2 (stereo not given) | 109.8% |
| Cc1noc(C)c1CNc1cccc(C(=O)N2CCCC(O)C2)c1 (stereo not given) | 6.213% |
| O=C(N[C@@H]1CCCNC1)C1(Oc2ccc(Cl)cc2)CCNCC1 | -9.041% |
| O=C(O)C(F)(F)F.O=C(O)C(F)(F)F.c1ccc(CN2CCOCC3(CCN(C4CCOCC4)C3)C2)cc1 (stereo not given) | -14.02% |
| Cc1nn(C)c(Oc2ccc(Cl)cc2)c1CN1CCOC(CN)C1 (stereo not given) | -15.91% |
| CNC(=O)[C@@H]1C[C@H](N)CN1S(=O)(=O)c1cc(C)c(Cl)cc1C | 4.211% |
| O[C@@H]1C[C@@H](c2nc(-c3ccc(F)cc3)no2)N(C2CCOCC2)C1 | -13.07% |
| CCS(=O)(=O)CC(=O)NCC1(c2c(F)cccc2F)CCCC1 | -2.417% |
| CCc1ccc(CN2CCN(c3cccc(OC)c3)C(=O)C2)nc1 | 111.5% |
| CC(C)c1nn(C)c(N2CCOCC2)c1CNC(C)c1cccs1 (stereo not given) | 1.351% |
| O=C(c1ccccn1)N1C[C@@H]2OCC(=O)N(CC3CCCCC3)[C@@H]2C1 | 1.178% |
| Cn1ccnc(Nc2ccc3c(c2)CCN3C(=O)c2cccnc2)c1=O | -3.992% |
| CC(C)(NC(=O)c1coc(COc2cccc(F)c2)n1)C(N)=O | 11.65% |
| CCS(=O)(=O)Nc1ccc2[nH]c(C3CCC3)nc2c1 | 5.664% |
| NC(=O)CSCC(=O)N1CCc2cc(Cl)cc(Cl)c2C1 | -10.26% |
| CC(C)=CCN1CC2(CCN(C(=O)CCn3ccnc3C)CC2)CC1=O | 86.66% |
| CN(C)c1cc(C2CCCN2)ccn1 (stereo not given) | 114.7% |

| SMILES | Percent Effect |
| --- | --- |
| CC(OCC1CC1)C(=O)N1CCCN(c2nc3ccccc3[nH]2)CC1 (stereo not given) | 2.156% |
| COc1cccc(-c2noc(C3CCN(Cc4ccncc4)C3)n2)c1 (stereo not given) | 126.2% |
| COCCC1(C(=O)O)CCCN(Cc2cc3c(cc2Cl)OCO3)C1 (stereo not given) | 4.782% |
| Cc1nc(CN2CCCN(CC(=O)Nc3cccnc3)CC2)no1 | -4.253% |
| CN1CC(=O)N(c2ccccc2)CC12CCN(CC1CC1)C2.O=C(O)C(F)(F)F.O=C(O)C(F)(F)F (stereo not given) | -12.9% |
| O=C(NC[C@H]1CC[C@H](c2ccnc3ncnn32)CC1)C1CC1 | 132.8% |
| Cc1nc(C2CCCN(C(=O)c3scnc3C)C2)no1 (stereo not given) | -0.5479% |
| CCc1cc(N(C)Cc2noc(CC(C)C)n2)ncn1 | 121.1% |
| Cc1ccc(OCC(=O)N(C)Cc2ccc(F)cc2)cn1 | -1.613% |
| CC(C)SCC(=O)N1Cc2cnc(-c3ccccc3)nc2C1 | 3.989% |
| CCN(CC)CCN(CC(C)C)c1cc(C(F)(F)F)nc2ncnn12 | -0.1585% |
| CCCn1nc(C(=O)N(C)Cc2cnn(C)c2)ccc1=O | 125% |
| CN(C)C(=O)N1CCC2(CC1)CNc1ccc(F)cc12.Cl | -3.877% |
| Cc1cc(NC(=O)c2nc(N3CCCC3)ncc2Cl)ccc1Br | 7.259% |
| CNCCN1C(=O)CC[C@H]2CN(c3ncc(F)cn3)CC[C@H]21 | -2.163% |
| CC1CN(CC(=O)NC2CCCC2)CCN1c1ccc2nncn2n1 (stereo not given) | 1.075% |
| Cc1ccc(C(=O)N(C)Cc2csc(C)n2)c(=O)[nH]1 | 127.5% |
| COCCC(=O)N1CCCC1c1nccnc1Nc1ncccn1 (stereo not given) | 132.2% |
| COCC(=O)Nc1nccn1Cc1ccc(Br)cc1 | 8.757% |
| Cc1nc(C(=O)N2CCCC(c3cccc(-n4ccnc4)n3)C2)co1 (stereo not given) | -10.62% |
| CC(C)C(NC(=O)c1ccc(N2CCOCC2)nc1)c1cccs1 (stereo not given) | 15.66% |
| NC(=O)C1(CCCc2cccnc2)CCCN(c2ncccn2)C1 (stereo not given) | -4.242% |
| CCn1cc(NC(=O)CN2C(=O)CC(C)(C)c3ccccc32)cn1 | 116.8% |
